{"source": "paper PMC8384837", "about": "“Expanding the binding specificity for RNA recognition by a PUF domain”", "experiment_in_all_cases": "yeast three-hybrid, YBZ-1, SC-Leu-His + 0.5 mM 3-AT, 4 days", "settings_in_all_cases": "tags: N-Gal4 AD-HA kept; label: inside an RPR1-promoter hybrid RNA with tandem MS2 sites; ssRNA", "key": {"[1]": {"biological_target": "PUM1 PUF domain R1-ARR (Homo sapiens, UniProt Q14671 828-1176, S863A;Q867R)", "how_it_was_run": "(§1)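 The interaction score is the log change in how often each variant appears, from input to selection. Frequencies came from PCR-amplified, Illumina-sequenced repeat regions of Pumilio-1 PUF domain libraries grown in strain YBZ-1 (LexA–MS2 coat fusion, HIS3 reporter) alongside matching RNA elements. Input plates were SC-Leu and selection plates were SC-Leu-His + 0.5 mM 3-AT, each for four days, and the log2 calculation used a pseudocount of 1 where a variant was absent.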"}, "[2]": {"biological_target": "PUM1 PUF domain R5-KGS (Homo sapiens, UniProt Q14671 828-1176, C1007K;R1008G;Q1011S)", "how_it_was_run": "as §1"}, "[3]": {"biological_target": "PUM1 PUF domain R5-QCS (Homo sapiens, UniProt Q14671 828-1176, C1007Q;R1008C;Q1011S)", "how_it_was_run": "as §1"}, "[4]": {"biological_target": "PUM1 PUF domain R3-RCN (Homo sapiens, UniProt Q14671 828-1176, C935R;R936C;Q939N)", "how_it_was_run": "as §1"}, "[5]": {"biological_target": "PUM1 PUF domain R4-SNR (Homo sapiens, UniProt Q14671 828-1176, N971S;H972N;Q975R)", "how_it_was_run": "as §1"}, "[6]": {"biological_target": "PUM1 PUF domain R4-SWP (Homo sapiens, UniProt Q14671 828-1176, N971S;H972W;Q975P)", "how_it_was_run": "as §1"}, "[7]": {"biological_target": "PUM1 PUF domain R4-ARG (Homo sapiens, UniProt Q14671 828-1176, N971A;H972R;Q975G)", "sequence (Q14671 828-1176 N971A/H972R/Q975G)": "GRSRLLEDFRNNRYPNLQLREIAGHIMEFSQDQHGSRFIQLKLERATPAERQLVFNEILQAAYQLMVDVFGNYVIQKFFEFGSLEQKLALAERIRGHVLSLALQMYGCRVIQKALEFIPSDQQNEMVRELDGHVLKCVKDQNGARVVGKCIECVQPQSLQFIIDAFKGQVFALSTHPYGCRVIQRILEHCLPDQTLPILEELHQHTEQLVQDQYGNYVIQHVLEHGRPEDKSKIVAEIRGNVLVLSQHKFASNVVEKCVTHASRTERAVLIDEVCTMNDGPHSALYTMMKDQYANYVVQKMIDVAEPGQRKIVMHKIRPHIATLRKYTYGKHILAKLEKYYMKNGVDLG", "how_it_was_run": "as §1"}, "[8]": {"biological_target": "PUM1 PUF domain R4-NPG (Homo sapiens, UniProt Q14671 828-1176, H972P;Q975G)", "sequence (Q14671 828-1176 H972P/Q975G)": "as the sequence (Q14671 828-1176 N971A/H972R/Q975G) above, with A144N, R145P counted along it", "how_it_was_run": "as §1"}, "[9]": {"biological_target": "PUM1 PUF domain R7-EPW (Homo sapiens, UniProt Q14671 828-1176, S1079E;N1080P;E1083W)", "how_it_was_run": "as §1"}, "[10]": {"biological_target": "PUM1 PUF domain R7-KFY (Homo sapiens, UniProt Q14671 828-1176, S1079K;N1080F;E1083Y)", "how_it_was_run": "as §1"}}, "data": [{"sequence": "GGCUAGAACUAGUGGAUCCCCCGGCGCCCGGCGGCUCGAGCCCGGGUAAGUGUAAAUCGUCUGCAUGCCGCCGGGCGCCAUGCCUGCAGGUCGACUCUAGAAAACAUG", "values": [{"measurement": "binding signal", "setting": "[1]", "result": "2.95 log2 enrichment (interaction score)"}]}, {"sequence": "GGCUAGAACUAGUGGAUCCCCCGGCGCCCGGCGGCUCGAGCCCGGGUAAGUGUCAAUAGUCUGCAUGCCGCCGGGCGCCAUGCCUGCAGGUCGACUCUAGAAAACAUG", "values": [{"measurement": "binding signal", "setting": "[2]", "result": "4.66 log2 enrichment (interaction score)"}]}, {"sequence": "GGCUAGAACUAGUGGAUCCCCCGGCGCCCGGCGGCUCGAGCCCGGGUAAGUGUGAAUAGUCUGCAUGCCGCCGGGCGCCAUGCCUGCAGGUCGACUCUAGAAAACAUG", "values": [{"measurement": "binding signal", "setting": "[3]", "result": "3.56 log2 enrichment (interaction score)"}]}, {"sequence": "GGCUAGAACUAGUGGAUCCCCCGGCGCCCGGCGGCUCGAGCCCGGGUAAGUGUAAAUUGUCUGCAUGCCGCCGGGCGCCAUGCCUGCAGGUCGACUCUAGAAAACAUG", "values": [{"measurement": "binding signal", "setting": "[1]", "result": "1.97 log2 enrichment (interaction score)"}]}, {"sequence": "GGCUAGAACUAGUGGAUCCCCCGGCGCCCGGCGGCUCGAGCCCGGGUAAGUGUAAUUAGUCUGCAUGCCGCCGGGCGCCAUGCCUGCAGGUCGACUCUAGAAAACAUG", "values": [{"measurement": "binding signal", "setting": "[4]", "result": "2.71 log2 enrichment (interaction score)"}]}, {"sequence": "GGCUAGAACUAGUGGAUCCCCCGGCGCCCGGCGGCUCGAGCCCGGGUAAGUGUAUAUAGUCUGCAUGCCGCCGGGCGCCAUGCCUGCAGGUCGACUCUAGAAAACAUG", "values": [{"measurement": "binding signal", "setting": "[5]", "result": "2.9 log2 enrichment (interaction score)"}, {"measurement": "binding signal", "setting": "[6]", "result": "5.26 log2 enrichment (interaction score)"}, {"measurement": "binding signal", "setting": "[7]", "result": "1.79 log2 enrichment (interaction score)"}, {"measurement": "binding signal", "setting": "[8]", "result": "3.81 log2 enrichment (interaction score)"}]}, {"sequence": "GGCUAGAACUAGUGGAUCCCCCGGCGCCCGGCGGCUCGAGCCCGGGUAAGUUUAAAUAGUCUGCAUGCCGCCGGGCGCCAUGCCUGCAGGUCGACUCUAGAAAACAUG", "values": [{"measurement": "binding signal", "setting": "[9]", "result": "2.81 log2 enrichment (interaction score)"}]}, {"sequence": "GGCUAGAACUAGUGGAUCCCCCGGCGCCCGGCGGCUCGAGCCCGGGUAAGUCUAAAUAGUCUGCAUGCCGCCGGGCGCCAUGCCUGCAGGUCGACUCUAGAAAACAUG", "values": [{"measurement": "binding signal", "setting": "[10]", "result": "3.1 log2 enrichment (interaction score)"}]}]}
